In PubChem BioAssay (NCATS):
“And” between values parts separate entries of the source, which are not always exact repeats. Equal values may be shown once. Results filed as inconclusive are left out. The source made the active and inactive calls. Unless noted, calls come from the whole dose curve; as a rule, active = well fitted curve in the direction sought with a large enough effect; inconclusive = small, poorly fitted or top-dose-only effect, or another doubt; inactive = no such curve, though single readings can be large; an effect the other way counts as inactive or inconclusive.

Assays:
[1] = molecular target: Cellular tumor antigen p53 (Homo sapiens) (UniProt P04637); assay: Primary qHTS for small molecule compounds that upregulate eGFP-tagged delta133p53alpha (in N-terminal) cells. (AID 2060322); conditions: NCI-H358 eGFP-delta133p53alpha fluorescence, 24 h; activation: hits give high values;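 note: cells pre-induced with doxycycline then dosed without doxycycline; series mostly up to about 56 µM; 0% = DMSO vehicle and 100% = reference activator; nearly all actives have a fitted effect of over 75% in size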
Procedure, shortened: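 NCI-H358 cells pre-induced 24 h with 10 ng/ml doxycycline for eGFP-delta133p53alpha, plated dox-free and exposed 24 h at 37C to titrated compounds. Fixed, Hoechst-stained; gated GFP peak intensity by laser scanning cytometry, normalized to DMSO (0%) and 57.5 uM 5-azacytidine (100%).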

[2] = molecular target: Cellular tumor antigen p53 (Homo sapiens) (UniProt P04637); assay: Primary qHTS for small molecule compounds that upregulate eGFP-tagged delta133p53alpha (in C-terminal) cells. (AID 2060324);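 note: 0% = DMSO wells and 100% = 57.5 µM 5-azacytidine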
Procedure, shortened: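 Readout: filtered GFP peak intensity of gated cells (laser scanning cytometer), normalized plate-wise to intraplate controls, DMSO wells = 0% activity. Cells: NCI-H358 D133p53a-eGFP, dox 100 ng/ml 24 h beforehand, then compound 24 h, 37 °C.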

[3] = molecular target: Aldehyde dehydrogenase, mitochondrial (Homo sapiens) (UniProt P05091); assay: qHTS for Inhibitors of the Aldehyde Dehydrogenase Family (ALDH2) Validation screens (AID 2061302; active = well fitted inhibition curve with a large enough effect; title and protocol of this record describe different tests;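 note: plate controls were DMSO vehicle for no effect and maximal DPI positive control response for full effect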)
[4] = molecular target: Retinaldehyde dehydrogenase 3 (Homo sapiens) (UniProt P47895); assay: qHTS for Inhibitors of the Aldehyde Dehydrogenase Family (ALDH1A3) Validation screen (AID 2061312); note: % is set by controls: 0 for no effect and ±100 for the full control effect; nearly all actives have a fitted effect of over 45% in size

Sequence of Cellular tumor antigen p53 (Homo sapiens) (P04637 whole entry, looked up): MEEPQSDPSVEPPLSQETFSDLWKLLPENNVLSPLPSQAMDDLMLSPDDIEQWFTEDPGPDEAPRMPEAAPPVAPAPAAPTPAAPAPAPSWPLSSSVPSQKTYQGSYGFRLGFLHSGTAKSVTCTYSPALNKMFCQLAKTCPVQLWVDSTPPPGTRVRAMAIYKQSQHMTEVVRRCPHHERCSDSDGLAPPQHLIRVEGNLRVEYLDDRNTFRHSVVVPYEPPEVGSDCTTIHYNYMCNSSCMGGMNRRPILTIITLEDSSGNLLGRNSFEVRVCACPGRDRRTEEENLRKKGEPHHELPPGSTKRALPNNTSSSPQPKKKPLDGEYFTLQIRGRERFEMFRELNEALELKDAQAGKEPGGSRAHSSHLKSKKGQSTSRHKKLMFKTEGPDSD

N#CC(C#N)=C(N)/C(C#N)=C/c1ccc(O)cc1
inactive: activation [1] -15.2% | Potency [2] | Potency [3] | Potency [4]

Cn1ccnc1
inactive: activation [1] -23.6% | Potency [2] | Potency [3] | Potency [4]

O=c1[nH]c(=O)n([C@H]2C[C@H](O)[C@@H](CO)O2)cc1Br
inactive: activation [1] -16.4% and -22.3% | Potency [2] | Potency [3] | Potency [4]

Nc1nc2ccc(Cl)cc2n2c(-c3ccccc3)nnc12
inactive: activation [1] -21.3% | Potency [2] | Potency [3] | Potency [4]

S=C(S)OC1CC2CC1C1CCCC21 (stereo not given)
inactive: activation [1] -23.4% | Potency [2] | Potency [3] | Potency [4]

CCCC(CCC)C(=O)OC1CC2CCC(C1)[N+]2(C)C (stereo not given)
inactive: activation [1] -17.7% | Potency [2] | Potency [3] | Potency [4]

Cn1c(=O)c2[nH]c(-c3ccccc3)nc2n(C)c1=O
inactive: activation [1] -37% | Potency [2] | Potency [3] | Potency [4]

OCCN1CCN(CCCN2c3ccccc3Sc3ccc(Cl)cc32)CC1
inactive: activation [1] -6.69% and -35.6% | Potency [2] | Potency [3] | Potency [4]

CCOC(=O)C1=C(C)NC(C)=C(C(=O)OC)C1c1cccc(Cl)c1Cl (stereo not given)
inactive: activation [1] 16.4% and -13.8% | Potency [2] | Potency [3] | Potency [4]

CO[C@H]1O[C@@H]2O[C@]3(C)CC[C@@H]4[C@@H](C)CC[C@H]([C@H]1C)[C@]24OO3
inactive: activation [1] -13% | Potency [2] | Potency [3] | Potency [4]

COCc1nc2c([nH]1)c(=O)n(C)c(=O)n2CC(C)C
inactive: activation [1] 12.4% | Potency [2] | Potency [3] | Potency [4]

CC[C@H]1OC(=O)[C@H](C)C(O[C@H]2C[C@@](C)(OC)[C@@H](O)[C@H](C)O2)[C@H](C)[C@@H](OC2O[C@H](C)C[C@H](N(C)C)[C@H]2O)[C@](C)(O)C[C@@H](C)CN(C)[C@H](C)[C@@H](O)[C@]1(C)O (stereo not given in full)
inactive: activation [1] -28.2% | Potency [2] | Potency [3] | Potency [4]

COC(=O)c1c(C)[nH]c(C)c1C(=O)c1ccccc1Cc1ccccc1
inactive: activation [1] -23.2% | Potency [2] | Potency [3] | Potency [4]

C[C@H](Cc1ccccc1)Nc1ncnc2c1ncn2[C@@H]1O[C@H](CO)[C@@H](O)[C@H]1O
inactive: activation [1] -29.5% | Potency [2] | Potency [3] | Potency [4]

O=[N+]([O-])c1cccc2c(Br)[nH]nc12
inactive: activation [1] -55.3% | Potency [2] | Potency [3] | Potency [4]

CCOC(=O)C1=C[C@]2(CC)CCCN3CCc4c(n1c1ccccc41)[C@@H]32
inactive: activation [1] 20.9% and -18.2% | Potency [2] | Potency [3] | Potency [4]

OCC1O[C@H](O)C(Cl)C(O)C1O (stereo not given in full)
inactive: activation [1] -8.54% | Potency [2] | Potency [3] | Potency [4]

Fc1ccc(CN(C2=NCCN2)c2c(Cl)cccc2Cl)cc1
inactive: activation [1] -28.1% | Potency [2] | Potency [3] | Potency [4]

NC(N)=NC(=O)c1nc(Cl)c(N2CCCCCC2)nc1N
inactive: activation [1] -39.1% | Potency [2] | Potency [3] | Potency [4]

C#C[C@]1(O)CC[C@H]2[C@@H]3CCC4=Cc5oncc5CC4(C)[C@H]3CCC21C (stereo not given in full)
inactive: activation [1] -35.6% | Potency [2] | Potency [3] | Potency [4]

COc1cc(CC(=O)O)ccc1O
inactive: activation [1] -3.12% | Potency [2] | Potency [3] | Potency [4]

CCN(CC)CCNC(=O)c1cc(S(C)(=O)=O)ccc1OC
inactive: activation [1] -10% and -17.5% | Potency [2] | Potency [3] | Potency [4]

CCOC(=O)[C@H](CCc1ccccc1)N[C@@H](C)C(=O)N1[C@H](C(=O)O)C[C@H]2CCCC[C@@H]21
inactive: activation [1] -16.3% | Potency [2] | Potency [3] | Potency [4]

CC(C)[N+](C)(CCOC(=O)C1c2ccccc2Oc2ccccc21)C(C)C
inactive: activation [1] 18.6% and -22.6% | Potency [2] | Potency [3] | Potency [4]

COc1cc(C(O)CO)ccc1O (stereo not given)
inactive: activation [1] -14% | Potency [2] | Potency [3] | Potency [4]

[Li+]
inactive: activation [1] -7.03% | Potency [2] | Potency [3] | Potency [4]

N[C@@H](CCC(=O)N[C@H](CSN=O)C(=O)NCC(=O)O)C(=O)O
inactive: activation [1] -28.5% | Potency [2] | Potency [3] | Potency [4]

Clc1nccc2c1ccc1ccccc12
inactive: activation [1] -42.2% | Potency [2] | Potency [3] | Potency [4]

CC(/C=C/c1cccc(Oc2ccc(F)cc2)c1)N(O)C(N)=O (stereo not given)
inactive: activation [1] -36% | Potency [2] | Potency [3] | Potency [4]

NC1C=CC=C(C(=O)O)C1 (stereo not given)
inactive: activation [1] -22% | Potency [2] | Potency [3] | Potency [4]

Nc1ncnc2c1ncn2C1CCCO1 (stereo not given)
inactive: activation [1] 9.27% | Potency [2] | Potency [3] | Potency [4]

N=c1nc(N2CCCCC2)cc(N)n1O
inactive: activation [1] -6.36% and -9.21% and -2.97% | Potency [2] | Potency [3] | Potency [4]

OC[C@H]1O[C@@H](n2cnc3c(NC4CCCCC4)ncnc32)[C@H](O)[C@@H]1O
inactive: activation [1] 5.46% | Potency [2] | Potency [3] | Potency [4]

O=C(O)C1=CCNCC1
inactive: activation [1] -0.576% | Potency [2] | Potency [3] | Potency [4]

CC[N+](CC)(CC)CC(=O)Nc1c(C)cccc1C
inactive: activation [1] -4.9% | Potency [2] | Potency [3] | Potency [4]

CNCCCC1c2ccccc2C=Cc2ccccc21
inactive: activation [1] -1.67% and -3.36% | Potency [2] | Potency [3] | Potency [4]

NCCCS(=O)(=O)O
inactive: activation [1] 14.5% | Potency [2] | Potency [3] | Potency [4]

Fc1ccc(C(OCCCc2cnc[nH]2)c2ccc(F)cc2)cc1
inactive: activation [1] -45.7% | Potency [2] | Potency [3] | Potency [4]

CCc1ccc2c(-c3cccc(Cl)c3)nc(=O)n(CC)c2n1
inactive: activation [1] -40.5% | Potency [2] | Potency [3] | Potency [4]

COc1ccc2c(c1)CCC1C2CC[C@@]2(C)C1CC[C@@H]2NCCCCCCN1C(=O)CCC1=O (stereo not given in full)
inactive: activation [1] 10.7% | Potency [2] | Potency [3] | Potency [4]

O=c1onc2n1-c1cc(Br)ccc1OC2
inactive: activation [1] -18.5% | Potency [2] | Potency [3] | Potency [4]

O=C(c1ccc2c(c1)OCCO2)N1CCCCC1
inactive: activation [1] 8.27% | Potency [2] | Potency [3] | Potency [4]

CNC(=O)[C@H]1O[C@@H](n2cnc3c(NCc4ccc(N)cc4)ncnc32)[C@H](O)[C@@H]1O
inactive: activation [1] -32.5% | Potency [2] | Potency [3] | Potency [4]

C[C@@]1(C2CCCC2)Cc2cc(OCC(=O)O)c(Cl)c(Cl)c2C1=O
inactive: activation [1] 4.66% | Potency [2] | Potency [3] | Potency [4]

CN(C)CCC(c1ccc(Cl)cc1)c1ccccn1 (stereo not given)
inactive: activation [1] -24.5% | Potency [2] | Potency [3] | Potency [4]

CC(C)Cc1ccc([C@H](C)C(=O)O)cc1
inactive: activation [1] -12.1% | Potency [2] | Potency [3] | Potency [4]

NC1(C(=O)O)CCCCC1
inactive: activation [1] 13.9% | Potency [2] | Potency [3] | Potency [4]

C/C(=C\c1ccc(C(=O)O)cc1)c1ccc2c(c1)C(C)(C)CCC2(C)C
inactive: activation [1] -14.6% | Potency [2] | Potency [3] | Potency [4]

CN(C)CCCN1c2ccccc2CCc2ccccc21
inactive: activation [1] -0.565% and -9% | Potency [2] | Potency [3] | Potency [4]

CN(C)C(=O)Oc1ccc[n+](C)c1
inactive: activation [1] -10.7% and 11.9% | Potency [2] | Potency [3] | Potency [4]

CCCn1c(=O)c2[nH]c(C3CCCC3)nc2n(CCC)c1=O
inactive: activation [1] -35.5% | Potency [2] | Potency [3] | Potency [4]

OC[C@H]1O[C@@H](n2cnc3c(NC4CCCC4)ncnc32)[C@H](O)[C@@H]1O
inactive: activation [1] -30.9% | Potency [2] | Potency [3] | Potency [4]

COc1ccc(C(=O)NCc2cccnc2)cc1C(=O)NCc1cccnc1
inactive: activation [1] -12.6% | Potency [2] | Potency [3] | Potency [4]

CN1CC(O)C(O)C(O)C1CO (stereo not given)
inactive: activation [1] 9.95% | Potency [2] | Potency [3] | Potency [4]

CCN(CC)CCOCCOC(=O)C1(c2ccccc2)CCCC1
inactive: activation [1] -17.5% and -6.79% | Potency [2] | Potency [3] | Potency [4]

COc1cccc(OC)c1OCCNCC1CSc2ccccc2O1 (stereo not given)
inactive: activation [1] 20.5% | Potency [2] | Potency [3] | Potency [4]

CC(=O)N[C@@H](CS)C(=O)O
inactive: activation [1] 11.9% and -21.2% | Potency [2] | Potency [3] | Potency [4]

CN1CCCC1CCOC(C)(c1ccccc1)c1ccc(Cl)cc1 (stereo not given)
inactive: activation [1] -26.8% | Potency [2] | Potency [3] | Potency [4]

CCCOc1ccccc1-c1nc2n[nH]nc2c(=O)[nH]1
inactive: activation [1] -19.5% | Potency [2] | Potency [3] | Potency [4]

CN(C)CCN(Cc1cccs1)c1ccccn1
inactive: activation [1] -15.3% and -8.14% | Potency [2] | Potency [3] | Potency [4]

CC[C@@H](C)[C@H]1O[C@]2(CC[C@H]1C)C[C@@H]1C[C@@H](CC=C(C)[C@@H](O[C@H]3C[C@H](OC)[C@@H](O[C@H]4C[C@H](OC)[C@@H](O)[C@H](C)O4)[C@H](C)O3)[C@@H](C)C=CC=C3CO[C@@H]4[C@H](O)C(C)=C[C@@H](C(=O)O1)[C@]34O)O2
inactive: activation [1] -12.1% | Potency [2] | Potency [3] | Potency [4]

NC(N)=N[C@@H](CCC(=O)O)C(=O)O
inactive: activation [1] -4.46% | Potency [2] | Potency [3] | Potency [4]

CC1OC1P(=O)(O)O (stereo not given)
inactive: activation [1] 13.6% | Potency [2] | Potency [3] | Potency [4]

O=C(Nc1ccncc1)c1cc([N+](=O)[O-])ccc1Cl
inactive: activation [1] 6.63% | Potency [2] | Potency [3] | Potency [4]

CN/C(=C\[N+](=O)[O-])NCCSCc1ccc(CN(C)C)o1
inactive: activation [1] 7.34% and -15.3% | Potency [2] | Potency [3] | Potency [4]
